Screening data from PubChem BioAssay.
Sampled rows, rich in hits. Any-hit rate of the full collection: about 2.3%.
IDH1 R132H inh: inhibitors of human mutant IDH1 R132H | O75874 | IDH1-R132H enzyme, NADPH consumption, diaphorase/resazurin fluorescence | Potency, µM (series often up to 76.6 µM), actives largely listed as inhibitors | hit rate 0.093% among 390,000; note: nearly all actives have a fitted effect of over 65% in size
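IDH1-R132H (0.5 ug/mL) preincubated 30 min with compound, then NADPH (0.016 mM) and alpha-KG (2 mM) added; 80 min at RT, pH 7.5. Remaining NADPH coupled via diaphorase/resazurin to fluorescence (540/590 nm); concentration-response curves normalized to no-enzyme control.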
A549 tox: A549 cytotoxicity, counter-screen for Nrf2 inhibitors. A549 ARE-Fluc cells, CellTiter-Fluor viability, 18-24 h. Potency, µM (series often up to 46 µM), most hits filed as inhibitors. hit rate 0.16% among 390,000
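Cytotoxicity counterscreen: CellTiter-Fluor fluorescence was measured in A549 ARE_Fluc cells after 18-24 h of compound exposure in a concentration series. The subsequent BugLite luminescent read reports ARE-luciferase activity.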
Nrf2 activator: Nrf2 pathway activation. AREc32 ARE-luciferase reporter (MCF7-derived line), luminescence, 24 h. Potency, µM (series often up to 46.1 µM), hits mostly activators. hit rate 0.31% among 410,000. AID 624171; note: nearly all actives have a fitted effect of over 65% in size
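For detection, Steady-Glo was added and plates sat 30 min at RT; before that, AREc32_Fluc cells grown overnight in OPTI-MEM/5% FBS had been treated with 23 nL compound for 24 hr at 37 deg C.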
Giardia kill: kills Giardia lamblia. Giardia lamblia trophozoite viability. activity change, % at 7.66 µM, hits read low. hit rate 0.15% among 340,000. AID 540267; in the data active = activity change below about -80%; inconclusive = between about -30% and that limit;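 note: parasites exposed to compound for two days anaerobically before the ATP read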
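Anaerobic 48 hrs incubation at 37 deg C of 100 trophozoites/well with test compounds; ATPLite 1-Step luminescence, 15-30 min RT, reports cellular ATP as viability.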
Nrf2 block: blocks Nrf2 signaling. AID 504444. hit rate 2.1% among 360,000. A549 ARE-Fluc reporter, luciferase luminescence, 18-24 h. Potency, µM (top dose mostly 46 µM), actives largely listed as inhibitors; note: nearly all actives have a fitted effect of over 60% in size
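Cells were seeded and rested 2 h, then exposed to compounds for 18-24 h. CellTiter-Fluor was read first as a viability measure. BugLite was added 15 min before the final luminescent read of ARE-luciferase activity in A549 cells.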
Anesthetic bind: binds horse apoferritin like a general anesthetic. apoferritin/1-aminoanthracene competitive binding, fluorescence. Potency, µM (doses to about 77.5 µM), hits mostly inhibitors. P02791. AID 485281. hit rate 0.074% among 350,000; note: nearly all actives have a fitted effect of over 20% in size
Target sequence (P02791 2-175 limits assumed): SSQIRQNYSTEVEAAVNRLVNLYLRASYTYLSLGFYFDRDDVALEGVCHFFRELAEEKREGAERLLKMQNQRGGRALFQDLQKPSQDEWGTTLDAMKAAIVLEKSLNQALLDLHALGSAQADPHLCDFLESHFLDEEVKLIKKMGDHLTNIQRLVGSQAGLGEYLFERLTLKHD
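Probe: 1-aminoanthracene (50% saturated, PBS). Protein: horse-spleen apoferritin, 10 uM. Incubation: 10 min, room temperature. Detection: 380 nm excitation, 535 nm emission. Analysis: normalized response, four-parameter Hill.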
IDH1 autofl: interferes with resorufin fluorescence in IDH1 counter-screen; shares compounds with IDH1 R132H inh; Resorufin detection reagent fluorescence interference, cell-free; inhibition of signal, % at 51.2 µM; 750 tested, under 10 active; AID 623980
IDH1 WT: inhibits human wild-type IDH1, mutant selectivity check. WT IDH1 enzyme, NADPH diaphorase/resazurin fluorescence. shares compounds with IDH1 R132H inh. AID 623995. Potency, µM (highest dose often 115 µM), hits mostly inhibitors. hit rate 9% among 750; note: nearly all actives have a fitted effect of over 55% in size
IDH1 R132H conf: confirmation of human mutant IDH1 inhibitors. shares compounds with IDH1 R132H inh. IDH1 R132H enzyme, NADPH diaphorase/resazurin fluorescence. Potency, µM (series often up to 76.6 µM), usual class: inhibitors. hit rate 83% among 750; note: nearly all actives have a fitted effect of over 50% in size
Hits are given with their value; - = inactive; ? = inconclusive; . = no result given; [ ] = dose if it differs, or a comment. Unless noted, calls come from the whole dose curve; as a rule, active = well fitted curve in the direction sought with a large enough effect; inconclusive = small, poorly fitted or top-dose-only effect, or another doubt; inactive = no such curve, though single readings can be large; an effect the other way counts as inactive or inconclusive.

SMILES | IDH1 R132H inh | A549 tox | Nrf2 activator | Giardia kill | Nrf2 block | Anesthetic bind | IDH1 autofl | IDH1 WT | IDH1 R132H conf
O=C(/C=C/c1ccccc1Cl)c1ccccc(=O)c1O | - | ? | ? | - | ? | ? | . | . | .
CCOc1ccccc1C(=O)N(Cc1ccco1)Cc1ccco1 | - | - | - | . | - | - | . | . | .
Cc1cccc(/C=N/Nc2cc(N3CCOCC3)nc(N3CCOCC3)n2)c1 | ? | ? | - | - | - | - | - | - | 13µM
O=C(c1ccc(Cl)cc1)c1c[nH]c(C(=O)C(Cl)(Cl)Cl)c1 | ? | - | - | - | - | - | - | - | 25µM
COc1cc(/C=C2\SC(c3ccccc3)=NC2=O)cc(Cl)c1O | 58.5µM | - | ? | ? | - | - | - | - | 44.7µM
COc1ccc(-c2coc3cc(OC(C)=O)ccc3c2=S)cc1 | 46µM | - | - | - | - | . | - | - | ?
CC1CCCCN1S(=O)(=O)c1ccc(C(=O)Nc2nnc(-c3ccncc3)o2)cc1 (stereo unspecified) | - | - | - | - | ? | - | . | . | .
COc1ccccc1C1CC(c2ccc(Br)cc2)=NN1C(=O)c1cccnc1 (stereo unspecified) | 46µM | - | - | - | ? | ? | - | - | 22µM
O=C(Cn1ncc2c3ccccc3n(Cc3ccccc3)c2c1=O)N1CCN(c2ccccn2)CC1 | - | - | - | - | - | - | . | . | .
O=C(Nc1nnc(CCc2ccccc2)s1)C1CCN(C(=O)c2ccco2)CC1 | . | - | . | - | ? | . | . | . | .
CCOC(=O)c1c(NC(=O)/C=C/C(=O)O)sc(C)c1-c1ccc(C)c(C)c1 | 23µM | - | ? | - | - | - | - | ? | 45µM
C=CCN(c1ccccc1)S(=O)(=O)c1cc(C(=O)NC2=NCCS2)ccc1Cl | - | - | - | - | - | ? | . | . | .
COC(=O)C1=C(c2ccccc2)c2ccccc2S(=O)(=O)N1CC(=O)Nc1ccccc1Cl | - | - | - | . | - | - | . | . | .
O=C1CCSC2(C(=O)N(Cc3ccc(F)cc3)c3ccccc32)N1c1ccc(F)c(F)c1 (stereo unspecified) | 40µM | - | - | . | - | - | - | - | 14µM
COc1ccc(CN(Cc2ccccc2)C(C)=O)cc1COc1ccc(NC(C)=O)cc1 | . | - | . | - | - | . | . | . | .
Cc1cc(C(C)(C)C)oc1C(=O)N1CCN(C(=O)c2oc(C(C)(C)C)cc2C)CC1 | 40µM | - | - | - | - | - | - | ? | 14µM
CC(C)(C)OC(=O)NCCCCCNC(=O)c1nc[nH]c1C(=O)N1CCN(C(=O)OC(C)(C)C)CC1 | - | - | - | - | - | . | . | . | .
O=C(CSc1nc(=O)n(Cc2ccncc2)c2c1CCC2)Nc1ccc(F)cc1F | - | - | - | . | . | - | . | . | .
Cc1ccc(C(=O)NC(=S)Nc2ccccc2N2CCCC2)cc1[N+](=O)[O-] | - | - | - | - | - | - | . | . | .
Cc1ccc(C(C(=O)NC2CCCCC2)N(C)Cc2ccccc2)cc1 (stereo unspecified) | - | - | - | . | -[9.27 µM] | - | . | . | .
c1cncc(CNc2ncnc3ccc(-c4ccc5c(c4)OCO5)cc23)c1 | . | - | - | - | - | . | . | . | .
CC(=O)Nc1cccc(NC(=O)CSc2ccc(-c3ccccn3)nn2)c1 | - | - | - | - | ? | - | . | . | .
